High-throughput results: PubChem BioAssay, National Center for Advancing Translational Sciences (NCATS)
Most compounds without a hit are left out; they make up all but 1.3% or so of the library.
HTT promoter inh: Primary qHTS for Identification of Small Molecule Inhibitors of Huntingtin Promoter Activity; 48,000 tested, 0.93% active; Potency, µM (highest dose often 57.5 µM), for inactives: at the top dose activity change, negative = inhibition, actives largely listed as inhibitors; HEK293 HTT promoter firefly luciferase reporter, 24 h; AID 1508623, 2021; also: nearly all actives have a fitted effect of over 50% in size
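HEK293 Fluc reporter, 2,500 cells/well, 24 h pre-culture; cpds up to 57.5 uM final, 24 h 37 degrees C; Dual-Glo, 10 min RT; normalized vehicle = 0%, zero RLU = -100%.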
HTT-AS act: Primary qHTS for Identification of Small Molecule Activators of Huntingtin-Antisense Promoter Activity; Potency, µM (doses to about 57.5 µM), for the others: at the top dose activity change, positive = activation, most hits filed as activators; HEK293 HTT-AS promoter firefly luciferase reporter, 24 h; response scale: percent change from vehicle, -100% = no light; 48,000 tested, 0.24% active; also: nearly all actives have a fitted effect of over 55% in size
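HEK293 luciferase promoter-reporter cells (2,500/well) plated 24 h, then compounds added at up to 57.5 uM final for 24 h at 37 °C. Firefly luminescence by Dual-Glo, normalized to vehicle (0%) and zero RLU (-100%).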
FH mod: Identification of activators of human fumarate hydratase by quantitative high-throughput screening. Fumarate hydratase, mitochondrial (Homo sapiens), P07954. 54,000 tested, 0.22% active. Potency, µM (titrated, usually from 79.9 µM), without a hit: at the highest dose activity change, negative = inhibition, usual class: inhibitors. AID 1347055, 2019. FH coupled MDH/diaphorase resazurin fluorescence, 15 min; also: % is scaled to controls: 0 for no effect and ±100 for the full control effect; the screen sought activators but most active calls are inhibition curves; nearly all actives have a fitted effect of over 45% in size
Target sequence (P07954 whole entry, looked up): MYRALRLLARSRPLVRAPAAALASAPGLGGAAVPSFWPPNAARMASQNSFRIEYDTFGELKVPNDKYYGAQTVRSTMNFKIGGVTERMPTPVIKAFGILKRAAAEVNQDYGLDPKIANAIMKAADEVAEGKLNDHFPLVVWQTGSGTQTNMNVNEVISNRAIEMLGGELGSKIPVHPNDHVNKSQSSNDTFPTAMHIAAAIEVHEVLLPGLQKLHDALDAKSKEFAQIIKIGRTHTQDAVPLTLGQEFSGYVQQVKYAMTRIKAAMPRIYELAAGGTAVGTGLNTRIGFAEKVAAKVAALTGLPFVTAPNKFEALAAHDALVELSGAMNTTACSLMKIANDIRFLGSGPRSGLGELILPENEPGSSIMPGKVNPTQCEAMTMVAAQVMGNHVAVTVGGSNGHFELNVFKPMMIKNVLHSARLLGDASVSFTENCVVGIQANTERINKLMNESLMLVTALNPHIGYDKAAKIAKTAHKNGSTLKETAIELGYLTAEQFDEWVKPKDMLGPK
Numbers without * were called inactive; ? = inconclusive; nt = no result given; ! = not confirmed by another sample; [ ] = another dose, or the depositor's remark. Calls follow the shape of the dose curve; as a rule, active = well fitted curve in the direction sought with a large enough effect; inconclusive = small, poorly fitted or top-dose-only effect, or another doubt; inactive = no such curve, though single readings can be large; an effect the other way counts as inactive or inconclusive. Potency is read from the fitted curve at half-maximal effect.

SMILES	HTT promoter inh	HTT-AS act	FH mod
COc1ccc(-c2cc(=O)c3c(O)cc(O)cc3o2)cc1O	2%	15%	24µM*
Cc1noc2ncnc(NCCc3ccccc3)c12	14µM*	-61%	4%
CN(C)CCCNc1nc(CN2CCN(C(c3ccc(Cl)cc3)c3ccc(Cl)cc3)CC2)nc2ccccc12	nt	nt	1%
CN(C(=O)c1cn2c(-c3ccc(C(F)(F)F)cc3)cnc2cn1)c1ccc(C#N)cc1	nt	nt	-1%
Oc1ccc2ccccc2c1SSc1c(O)ccc2ccccc12	?	-22%	35µM*!
CCC(C(=O)NCCc1ccc(SC)cc1)n1nc(C)c2c(C)n(-c3ccc(C)cc3)nc2c1=O (stereo unspecified)	35µM*	-27%	-5%
C=CC(C)(C)C12CC3C(=O)N4C(CC5(C(C)(C)C=C)c6ccccc6NC45)C(=O)N3C1Nc1ccccc12 (stereo unspecified)	nt	nt	2%[53.3 µM]
O=C(Nc1ccc(Cl)cc1)c1cc(S(=O)(=O)N2CCCc3ccccc32)ccc1F	25µM*	-46%	-23%
COC(=O)CCCn1c(-c2ccc(C)cc2)c(C)n2c3c(=O)n(C)c(=O)n(C)c3nc12	5%	-8%	-19%
CN(c1ccc(F)cc1)S(=O)(=O)N1CCCC(C(=O)NCc2ccccc2Cl)C1 (stereo unspecified)	?	-27%	-21%
O=C1[C@H](O[C@@H]2O[C@H](CO)[C@@H](O)[C@H](O)[C@H]2O)Oc2ccccc2N1O	nt	nt	2%[53.3 µM]
CCOc1ccc(NCc2cccn2-c2nnc(N3CCC(C(=O)NCc4ccc(C)cc4)CC3)s2)cc1	14µM*	-52%	-18%
COc1ccc2c(c1O)OC[C@H]1c3ccc(O)cc3O[C@@H]21	nt	nt	-6%
Cc1cccc(OCC(=O)Nc2ccc(-c3nc4cc(C)ccc4o3)c(O)c2)c1	110%	0.5µM*	-9%
Cc1ccc(CNC(=O)c2ccc(-c3nc(CN4CCc5ccccc54)c(C)o3)cc2)cc1	-36%	-27%	-2%
CCOc1ccccc1CNC(=O)c1ccc2c(c1)sc1nc(-c3ccccc3)cn12	10%	?	-7%
COc1ccc(CNC(=O)CCc2c(C)nc3cc(-c4ccc(OC)cc4OC)nn3c2C)cc1	-17%	-37%	-9%
COc1cccc(C(=O)Nc2ccccc2C(=O)OCc2cc(=O)n3c(C)csc3n2)c1	-25%	-20%	4%
COc1ccc(NS(=O)(=O)c2ccc(-n3cccn3)cc2)cc1OC	7.9µM*	-90%	-1%
COc1ccc(CCN2CC(C(=O)NCCc3ccccc3)CC2=O)cc1OC (stereo unspecified)	12%	4%	-16%
O=C(O)CC1(O)C(=O)Nc2ccccc21 (stereo unspecified)	nt	nt	-19%
O=C(Nc1ccc(C(F)(F)F)cc1)c1cc(S(=O)(=O)N2CCCc3ccccc32)ccc1F	?	-74%	?
C=C1CC/C=C(/C(=O)O)CCC2C1CC2(C)C (stereo unspecified)	nt	nt	0%
Nc1nc(Nc2ccc3c(c2)CCC(N2CCCC2)CC3)nn1-c1cc2c(nn1)-c1ccccc1CCC2 (stereo unspecified)	nt	nt	-11%
Fc1ccc(-n2ncc3c(NCCCn4ccnc4)ncnc32)cc1	17%	2.8µM*	-5%
O=C(CN(c1ccc(Cl)c(C(F)(F)F)c1)S(=O)(=O)c1ccccc1)Nc1cccnc1	-15%	-28%	-14%
